Test results from the supplement of paper PMC10849652.
Of roughly 7,900 targets only a part is listed; those with a hit were picked by preference. About 0.6% of all pairs of compound and target were hits. Values without a mark were called inactive.

Tests used:
Assay in all cases: log2 fold change, soluble protein after heating vs DMSO (PISA); higher = thermal stabilisation; K562 cells, 10 uM, 30 min; active = over 0.2 and 3.5 SD of the protein, either way, in both replicates (recomputed)
[1] = compound: NC(=O)Nc1cc(-c2cccc(F)c2)sc1C(=O)N[C@H]1CCCNC1
Summary of the method: (§1)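 K562 cells at 2×10^6 cells/mL were treated with 10 μM compound for 30 min. Aliquots were heated for 3 min across 48°C-58°C, pooled, and extracted in PBS with 0.5% NP-40 at 4°C; soluble protein was the supernatant after 21,000xg for 90 min. Soluble protein was quantified by TMTpro 16plex LC-MS/MS with channel sums equalised, and reported as log2 fold change in thermal stability against DMSO controls, with values from duplicates.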

[2] = compound: NC(=O)c1cnc(N[C@@H]2CCCC[C@@H]2N)nc1Nc1cccc(-n2nccn2)c1
Summary of the method: as §1

[3] = compound: NC1(c2ccc(-c3nc4ccn5c(=O)[nH]nc5c4cc3-c3ccccc3)cc2)CCC1
Summary of the method: as §1

[4] = compound: NCC(=O)Nc1ccc(-n2nc(C(F)(F)F)cc2-c2ccc3c(ccc4ccccc43)c2)cc1
Summary of the method: as §1

[5] = compound: Nc1ccccc1NC(=O)c1ccc(CNC(=O)OCc2cccnc2)cc1 [entinostat]
Summary of the method: as §1

[6] = compound: O=C(CCCCCCC(=O)Nc1ccccc1)NO [vorinostat]
Summary of the method: as §1

[7] = compound: O=C(CCCCCCNC(=O)c1cnc(N(c2ccccc2)c2ccccc2Cl)nc1)NO [citarinostat]
Summary of the method: as §1

[8] = compound: O=C(O)c1ccc2c(c1)nc(Nc1cccc(Cl)c1)c1ccncc12 [silmitasertib]
Summary of the method: as §1

[9] = compound: O=C1NC(=O)C(c2cnc3ccccn23)=C1c1cn2c3c(cc(F)cc13)CN(C(=O)N1CCCCC1)CC2
Summary of the method: as §1

[10] = compound: c1cc(OCCN2CCCCC2)cc(-c2n[nH]c3ccc(-c4nnc[nH]4)cc23)c1
Summary of the method: as §1

[11] = compound: c1cn2cc(-c3ccc4cn[nH]c4c3)nc(Nc3ccc(N4CCOCC4)cc3)c2n1 [entospletinib]
Summary of the method: as §1

Chain of UniProt O60563 (O60563 whole entry, looked up): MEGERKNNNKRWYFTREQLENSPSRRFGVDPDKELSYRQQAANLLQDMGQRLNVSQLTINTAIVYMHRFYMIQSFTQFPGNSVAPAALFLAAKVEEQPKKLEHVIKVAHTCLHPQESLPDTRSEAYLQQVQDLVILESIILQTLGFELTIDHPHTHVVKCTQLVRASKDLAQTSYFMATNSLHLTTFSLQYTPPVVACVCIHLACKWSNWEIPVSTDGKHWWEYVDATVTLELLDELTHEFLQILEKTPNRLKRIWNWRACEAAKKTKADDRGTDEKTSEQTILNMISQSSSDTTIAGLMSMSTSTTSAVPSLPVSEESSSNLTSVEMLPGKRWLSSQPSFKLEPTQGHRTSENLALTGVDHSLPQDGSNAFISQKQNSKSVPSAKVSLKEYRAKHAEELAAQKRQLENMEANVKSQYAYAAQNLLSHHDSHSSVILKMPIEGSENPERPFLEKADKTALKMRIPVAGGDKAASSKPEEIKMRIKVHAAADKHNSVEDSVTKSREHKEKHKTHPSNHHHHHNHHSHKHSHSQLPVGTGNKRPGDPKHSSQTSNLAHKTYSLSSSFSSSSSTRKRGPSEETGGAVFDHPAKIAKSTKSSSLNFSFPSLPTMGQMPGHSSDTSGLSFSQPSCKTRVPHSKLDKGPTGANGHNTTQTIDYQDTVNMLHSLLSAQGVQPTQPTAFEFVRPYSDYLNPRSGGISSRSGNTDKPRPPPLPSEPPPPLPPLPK
Chain of UniProt Q9UIV1 (Q9UIV1 whole entry, looked up): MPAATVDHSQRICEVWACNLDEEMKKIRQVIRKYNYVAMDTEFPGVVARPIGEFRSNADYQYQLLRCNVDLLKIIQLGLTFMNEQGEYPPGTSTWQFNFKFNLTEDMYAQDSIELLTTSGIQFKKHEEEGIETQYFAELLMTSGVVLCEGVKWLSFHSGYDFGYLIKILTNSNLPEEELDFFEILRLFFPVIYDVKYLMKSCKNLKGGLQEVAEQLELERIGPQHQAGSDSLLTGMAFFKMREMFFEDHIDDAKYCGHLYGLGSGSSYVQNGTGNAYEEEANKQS
Chain of UniProt Q8IWY9 (Q8IWY9 whole entry, looked up): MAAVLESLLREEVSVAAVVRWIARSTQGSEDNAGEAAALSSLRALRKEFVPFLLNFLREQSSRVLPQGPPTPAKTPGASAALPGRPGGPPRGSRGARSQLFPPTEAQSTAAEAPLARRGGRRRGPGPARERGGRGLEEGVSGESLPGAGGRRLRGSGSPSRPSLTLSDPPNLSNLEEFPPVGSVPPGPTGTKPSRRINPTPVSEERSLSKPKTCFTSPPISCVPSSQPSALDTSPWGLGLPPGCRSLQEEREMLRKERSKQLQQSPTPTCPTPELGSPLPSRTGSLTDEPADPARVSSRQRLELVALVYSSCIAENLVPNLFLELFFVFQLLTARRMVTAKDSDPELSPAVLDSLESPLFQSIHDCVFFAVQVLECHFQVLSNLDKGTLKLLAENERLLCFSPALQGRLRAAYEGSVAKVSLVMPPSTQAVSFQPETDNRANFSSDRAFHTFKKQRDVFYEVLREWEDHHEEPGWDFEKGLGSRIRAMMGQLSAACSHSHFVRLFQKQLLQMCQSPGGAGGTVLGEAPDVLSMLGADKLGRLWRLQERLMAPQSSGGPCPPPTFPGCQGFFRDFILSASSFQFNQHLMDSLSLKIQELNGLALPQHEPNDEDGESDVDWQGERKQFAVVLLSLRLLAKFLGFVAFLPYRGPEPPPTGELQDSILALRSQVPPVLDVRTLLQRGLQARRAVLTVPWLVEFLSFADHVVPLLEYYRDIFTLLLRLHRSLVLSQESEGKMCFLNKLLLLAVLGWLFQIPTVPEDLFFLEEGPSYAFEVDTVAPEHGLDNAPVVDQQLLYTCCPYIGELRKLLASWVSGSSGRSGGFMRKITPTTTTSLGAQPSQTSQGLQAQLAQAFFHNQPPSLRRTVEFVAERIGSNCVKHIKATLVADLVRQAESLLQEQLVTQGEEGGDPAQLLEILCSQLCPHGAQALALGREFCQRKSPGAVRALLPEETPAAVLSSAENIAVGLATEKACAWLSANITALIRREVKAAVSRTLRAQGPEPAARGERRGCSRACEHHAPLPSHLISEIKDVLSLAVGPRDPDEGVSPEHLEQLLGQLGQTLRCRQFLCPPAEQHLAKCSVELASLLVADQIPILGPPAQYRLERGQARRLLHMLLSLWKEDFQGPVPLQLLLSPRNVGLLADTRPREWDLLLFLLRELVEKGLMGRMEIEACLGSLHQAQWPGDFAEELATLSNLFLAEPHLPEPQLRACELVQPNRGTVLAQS
Chain of UniProt Q00587 (Q00587 whole entry, looked up): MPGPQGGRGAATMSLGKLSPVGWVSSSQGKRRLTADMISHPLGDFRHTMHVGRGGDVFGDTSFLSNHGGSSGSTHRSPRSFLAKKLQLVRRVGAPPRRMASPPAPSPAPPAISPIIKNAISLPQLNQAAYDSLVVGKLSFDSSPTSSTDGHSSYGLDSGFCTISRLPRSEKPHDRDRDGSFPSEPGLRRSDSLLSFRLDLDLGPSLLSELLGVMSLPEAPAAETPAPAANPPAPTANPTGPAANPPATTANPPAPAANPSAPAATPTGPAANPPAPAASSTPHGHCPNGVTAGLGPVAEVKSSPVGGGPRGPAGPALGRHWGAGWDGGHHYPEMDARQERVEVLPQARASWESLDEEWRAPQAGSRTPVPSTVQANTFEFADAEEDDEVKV
Chain of UniProt O75909 (O75909 whole entry, looked up): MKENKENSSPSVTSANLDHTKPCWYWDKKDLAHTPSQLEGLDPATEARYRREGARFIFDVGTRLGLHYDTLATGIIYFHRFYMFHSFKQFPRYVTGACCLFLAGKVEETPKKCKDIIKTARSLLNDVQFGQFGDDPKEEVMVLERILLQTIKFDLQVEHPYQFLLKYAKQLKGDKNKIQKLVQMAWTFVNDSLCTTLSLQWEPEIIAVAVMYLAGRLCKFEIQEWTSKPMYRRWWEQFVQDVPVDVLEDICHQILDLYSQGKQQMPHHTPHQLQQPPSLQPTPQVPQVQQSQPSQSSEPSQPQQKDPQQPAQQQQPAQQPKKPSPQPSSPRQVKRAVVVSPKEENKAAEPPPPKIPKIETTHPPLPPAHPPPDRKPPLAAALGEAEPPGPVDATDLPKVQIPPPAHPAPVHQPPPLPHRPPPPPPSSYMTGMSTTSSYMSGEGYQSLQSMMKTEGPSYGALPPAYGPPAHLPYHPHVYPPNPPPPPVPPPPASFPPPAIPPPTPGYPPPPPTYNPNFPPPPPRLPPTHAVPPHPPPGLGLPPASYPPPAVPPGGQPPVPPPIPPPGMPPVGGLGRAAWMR
Chain of UniProt A6NHX0 (A6NHX0 whole entry, looked up): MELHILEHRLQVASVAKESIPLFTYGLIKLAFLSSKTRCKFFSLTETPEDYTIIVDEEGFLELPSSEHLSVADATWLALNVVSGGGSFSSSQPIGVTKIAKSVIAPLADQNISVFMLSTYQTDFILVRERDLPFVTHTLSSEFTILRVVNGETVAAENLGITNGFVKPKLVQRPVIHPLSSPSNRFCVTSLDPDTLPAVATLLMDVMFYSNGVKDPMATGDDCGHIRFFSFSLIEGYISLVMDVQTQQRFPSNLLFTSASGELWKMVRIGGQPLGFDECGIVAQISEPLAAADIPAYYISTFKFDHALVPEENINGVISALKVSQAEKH
Chain of UniProt Q9UKF6 (Q9UKF6 whole entry, looked up): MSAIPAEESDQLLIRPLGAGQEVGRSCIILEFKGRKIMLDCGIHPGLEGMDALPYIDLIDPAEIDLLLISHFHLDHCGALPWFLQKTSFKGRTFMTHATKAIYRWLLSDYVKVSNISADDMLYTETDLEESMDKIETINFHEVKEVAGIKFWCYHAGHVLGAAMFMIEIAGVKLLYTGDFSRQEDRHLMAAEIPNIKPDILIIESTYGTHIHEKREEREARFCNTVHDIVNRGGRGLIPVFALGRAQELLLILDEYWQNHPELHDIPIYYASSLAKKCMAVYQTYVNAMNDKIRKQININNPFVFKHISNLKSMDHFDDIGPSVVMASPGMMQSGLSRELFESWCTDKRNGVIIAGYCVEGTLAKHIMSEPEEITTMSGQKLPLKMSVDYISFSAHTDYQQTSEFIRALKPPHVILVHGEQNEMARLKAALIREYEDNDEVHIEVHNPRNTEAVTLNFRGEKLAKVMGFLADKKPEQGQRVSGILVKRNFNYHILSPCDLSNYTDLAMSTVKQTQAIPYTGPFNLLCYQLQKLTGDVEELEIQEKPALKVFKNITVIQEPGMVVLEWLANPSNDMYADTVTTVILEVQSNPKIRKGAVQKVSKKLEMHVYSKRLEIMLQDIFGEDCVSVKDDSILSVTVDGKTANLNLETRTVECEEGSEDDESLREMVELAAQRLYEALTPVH
Chain of UniProt P35520 (P35520 whole entry, looked up): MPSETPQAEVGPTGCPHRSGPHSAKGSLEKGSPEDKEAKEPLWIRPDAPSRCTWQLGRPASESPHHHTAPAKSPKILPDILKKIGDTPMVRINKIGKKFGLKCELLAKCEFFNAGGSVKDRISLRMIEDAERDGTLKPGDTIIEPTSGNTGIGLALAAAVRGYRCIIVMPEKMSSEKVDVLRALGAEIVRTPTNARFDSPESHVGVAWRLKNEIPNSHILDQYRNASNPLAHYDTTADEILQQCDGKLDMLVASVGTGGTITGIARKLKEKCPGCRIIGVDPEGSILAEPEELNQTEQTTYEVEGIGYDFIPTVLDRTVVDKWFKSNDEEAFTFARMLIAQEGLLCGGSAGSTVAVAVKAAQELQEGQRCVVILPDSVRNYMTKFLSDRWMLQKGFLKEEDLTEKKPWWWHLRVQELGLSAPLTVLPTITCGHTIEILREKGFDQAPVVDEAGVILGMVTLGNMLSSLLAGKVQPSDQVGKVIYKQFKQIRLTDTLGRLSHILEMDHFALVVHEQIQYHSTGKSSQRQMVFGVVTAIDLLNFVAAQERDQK
Chain of UniProt Q8N1A6 (Q8N1A6 whole entry, looked up): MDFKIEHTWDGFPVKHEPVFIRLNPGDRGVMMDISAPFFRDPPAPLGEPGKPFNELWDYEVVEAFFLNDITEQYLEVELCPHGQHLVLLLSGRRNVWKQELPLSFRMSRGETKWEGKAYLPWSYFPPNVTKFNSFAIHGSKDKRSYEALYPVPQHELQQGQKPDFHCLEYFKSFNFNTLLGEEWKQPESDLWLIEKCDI

Target | log2 fold change [1] | log2 fold change [2] | log2 fold change [3] | log2 fold change [4] | log2 fold change [5] | log2 fold change [6] | log2 fold change [7] | log2 fold change [8] | log2 fold change [9] | log2 fold change [10] | log2 fold change [11]
C4orf33 (UniProt Q8N1A6) | 0.152 | -0.003 | -0.218 | -0.061 | -0.156 | -0.05 | 0 | -0.126 | 0.019 | -0.063 | 0.082
CFAP36 isoform 2 (UniProt Q96G28) | 0.027 | -0.1 | -0.095 | -0.152 | 0.023 | -0.014 | -0.022 | 0.131 | -0.025 | 0.065 | 0.116
CNN3 (UniProt Q15417) | -0.051 | -0.125 | -0.124 | -0.144 | 0.091 | 0.023 | 0.047 | 0.047 | -0.032 | -0.001 | -0.022
COPS8 (UniProt Q99627) | 0.02 | 0.038 | -0.042 | 0.043 | 0.034 | 0.041 | 0.056 | 0.044 | -0.077 | 0.018 | 0
CASTOR2 (UniProt A6NHX0) | 0.076 | 0.113 | -0.034 | 0.06 | -0.072 | 0.056 | 0.04 | -0.03 | -0.005 | 0.076 | -0.104
CDAN1 (UniProt Q8IWY9) | -0.033 | -0.042 | -0.192 | -0.091 | 0.051 | 0.022 | -0.011 | 0.095 | 0.036 | -0.018 | 0.023
CKB (UniProt P12277) | -0.035 | -0.02 | -0.117 | -0.033 | -0.001 | -0.023 | -0.046 | -0.117 | -0.04 | -0.018 | 0.063
CAD (UniProt P27708) | 0.033 | -0.014 | -0.145 | 0.008 | -0.026 | 0.088 | 0.014 | 0.003 | 0.108 | -0.141 | -0.089
CNDP2 (UniProt Q96KP4) | -0.013 | -0.035 | -0.052 | 0.01 | -0.015 | -0.015 | 0.023 | -0.065 | -0.005 | 0.001 | 0.03
CSNK2A2 (UniProt P19784) | -0.069 | 0.008 | -0.052 | 0.069 | -0.015 | 0.086 | 0.011 | 0.873 (active) | -0.076 | 0.022 | 0.096
CBS (UniProt P35520) | -0.008 | 0.006 | -0.025 | 0.016 | -0.033 | -0.031 | -0.058 | -0.038 | -0.027 | 0.027 | 0.016
COPS3 isoform 2 (UniProt Q9UNS2) | -0.129 | -0.364 | -0.005 | -0.272 | -0.007 | -0.169 | -0.14 | 0 | -0.597 | 0.011 | 0.135
CCNB1 (UniProt P14635) | -0.031 | -0.015 | -0.03 | 0.016 | -0.002 | 0 | 0.031 | -0.015 | -0.076 | -0.032 | -0.015
CCNT1 (UniProt O60563) | -0.027 | -0.03 | -0.021 | -0.02 | 0.034 | 0.176 | 0.053 | 0 | 0.047 | -0.094 | 0.038
CNOT7 (UniProt Q9UIV1) | -0.053 | 0.039 | 0 | 0.028 | 0.091 | 0.152 | -0.12 | 0.12 | 0.032 | -0.089 | 0.122
CD151 (UniProt P48509) | -0.054 | 0.139 | 0.125 | 0.024 | 0.094 | -0.025 | -0.007 | 0.031 | -0.063 | -0.009 | -0.121
CDC42EP1 (UniProt Q00587) | -0.272 | -0.258 | -0.399 | -0.063 | 0.1 | 0.158 | 0.108 | -0.04 | -0.118 | -0.138 | -0.089
CLUH (UniProt O75153) | -0.002 | -0.072 | 0.023 | -0.025 | 0.022 | 0.05 | -0.08 | 0.063 | 0.133 | 0.041 | 0.06
COX7C (UniProt P15954) | 0.009 | 0.048 | -0.013 | 0.046 | 0.014 | -0.017 | 0.079 | -0.003 | -0.089 | -0.059 | -0.074
COQ9 (UniProt O75208) | 0.02 | -0.002 | -0.151 | -0.032 | 0.045 | 0.028 | -0.013 | 0.021 | -0.103 | 0.008 | -0.022
CHD3 isoform 3 (UniProt Q12873) | 0.023 | -0.152 | -0.113 | -0.013 | 0.036 | 0.101 | 0.057 | 0.154 | 0.057 | -0.101 | -0.001
CBR1 (UniProt P16152) | -0.002 | 0.025 | -0.029 | 0.037 | -0.008 | -0.041 | 0.033 | -0.011 | -0.039 | 0.235 (active) | -0.019
CCAR2 isoform 2 (UniProt Q8N163) | -0.056 | -0.106 | -0.013 | -0.088 | 0.089 | 0.168 | 0.033 | -0.039 | -0.151 | 0.033 | -0.014
CPSF3 (UniProt Q9UKF6) | 0.001 | -0.05 | -0.032 | -0.058 | -0.002 | 0.016 | 0.026 | 0.129 | -0.006 | -0.075 | 0
CIT isoform 4 (UniProt O14578) | -0.072 | -0.101 | -0.108 | 0 | 0.025 | 0.041 | -0.222 | 0.049 | 0.049 | 0.293 | -0.168
CCNK isoform 4 (UniProt O75909) | -0.053 | -0.104 | 0.044 | -0.091 | -0.044 | -0.021 | -0.007 | -0.046 | 0.006 | -0.305 (active) | 0.037
CDC26 (UniProt Q8NHZ8) | 0.034 | 0.352 | 0.152 | 0.704 (active) | 0.097 | 0.019 | -0.025 | -0.003 | 0.007 | -0.003 | 0.023
